Results filed as inconclusive are left out. A number with no mark means an inactive call. Calls come from the whole dose curve; as a rule, active = well fitted cell-killing curve with a large enough effect in the repeat runs; inconclusive = weak or mixed curves, or effect the other way; inactive = no such curve, though single readings can be large or run the other way.
Experiment: qHTS assay to identify small molecule agonists of the RXR signaling pathway - cell viability counter screen (AID 1159529); note: nearly all actives have a fitted effect of over 50% in size
Settings: RXR-alpha-bla HEK293T viability, CellTiter-Glo, 16 h; series mostly up to 76.8 µM; activity change, negative = cytotoxicity: at the top concentration
Excerpt: National Center for Advancing Translational Sciences [NCATS]
NIH Chemical Genomics Center [NCGC]
U.S. Environmental Protection Agency [EPA]
National Institutes of Environmental Health Sciences [NIEHS]
National Toxicology Program [NTP]
U.S. Food and Drug Administration [FDA]
The Retinoid X receptor (RXR), a nuclear hormone receptor expressed in liver, spleen, placenta, epidermis, central nervous system. These receptors are able to form homo and heterodimers with other nuclear receptors and due to this heterodimerizing ability, RXR functions as master regulators producing diverse physiological effects. Three subtypes of RXR exist; alpha, beta and gamma. Retinoid X receptor alpha (RXR-alpha) has potential roles in metabolic signaling pathways, skin alopecia, dermal cysts, cardiac development, insulin sensitization etc. Therefore screening environmental chemicals on RXR-alpha signaling can be used for the studies focused on such therapeutic applications. For quantification of RXR-alpha ligands signaling, GeneBLAzer RXR alpha-UAS-bla HEK 293T (Life Technologies, Carlsbad, CA) cells containing a beta-lactamase reporter-gene under control of Retinoid X receptor-alpha response element were used to screen Tox21 10K library. The cytotoxicity of the Tox21 compound library against the RXR-alpha HEK 293T cell line was tested in parallel by measuring cell viability using CellTiter-Glo assay (Promega Corporation, Madison, WI) in the same wells.
Tox21 Assay Protocol Summary:
RXR-alpha HEK 293T cells were dispensed at 2,000 cells/6 uL of assay medium containing 2% charcoal-stripped FBS using a Multidrop Combi (ThermoFisher Scientific, Waltham, MA) dispenser. The assay was performed in black wall/clear-bottom 1536-well plates (Greiner Bio-One North America Inc. Monroe, NC). Tetraoctyl ammonium bromide was used as a positive control in the cytotoxicity screen. After the assay plates were incubated at 37 C and 5% CO2 for 5 hr, 23 nL of compounds dissolved in DMSO, positive control or DMSO only were transferred to the assay plate by a Pintool station (Kalypsys, San Diego, CA). The assay plates were incubated at 37 C and 5% CO2 for 16 hr. One uL of LiveBLAzer B/G FRET substrate (Life Technologies) was added using a Flying Reagent Dispenser (FRD) (Aurora Discovery, San Diego, CA) and the plates were incubated at room temperature for 2 hr. Fluorescence intensity (405 nm excitation, 460/530 nm emission) was measured using an Envision plate reader (PerkinElmer, Shelton, CT). For cytotoxicity, 4 uL/well of CellTiter-Glo reagent was added into the assay plates using an FRD. After 30 min incubation at room temperature, the luminescence intensity was measured using a ViewLux plate reader (PerkinElmer).
% is set by controls: 0 for no effect and ±100 for the full control effect.

Point of comparison: `OCCc1ccncc1`, “activity change, negative = cytotoxicity” value -0.379%. Against it:
- CCC(C)CCCC(C)(C)O (stereo not given) — higher, 16.2%
- C=CCCC — higher, 2.51%
- C=C[Si](OCC)(OCC)OCC — higher, 8.02%
- Nc1ccc(-c2ccc(F)cc2)cc1 — lower, -2.73%
- Nc1ccccc1Nc1ccccc1 — higher, 7.55%
- O=C1OC(=O)C2CC=CCC12 (stereo not given) — lower, -0.653%
- CC(C)=CCCC(C)C=O (stereo not given) — higher, 24.5%
- CCCCOC(=O)C(C)Oc1ccc(Oc2ccc(C(F)(F)F)cn2)cc1 (stereo not given) — lower, -12.7%
- FC(F)(Cl)C(F)(Cl)Cl — higher, 7.55%
- CCC(=O)O[C@@H]1C[C@H]2CC[C@]1(C)C2(C)C — higher, 4.92%
- C1CCN(CN2CCCCC2)CC1 — higher, 6.03%
- CC(C)C/C=C(\C=O)c1ccccc1 — lower, -10.1%
- Cc1ccccc1CCO — higher, 16%
- CS(C)=O — lower, -8.4%
- O=c1[nH][nH]c2ccccc12 — lower, -1.66%
- CC(CN=Cc1ccccc1O)N=Cc1ccccc1O (stereo not given) — lower, -7.27%
- CCOc1ccc(NC(C)=O)cc1N — lower, -26.8%
- CCCc1ccc(OC)cc1 — higher, 6.78%
- CCCN(C1CCN(C(=O)C2CCNCC2)CC1)[C@@H]1CCc2ccc(OC)cc2C1 — lower, -25%
- CC(O)CN (stereo not given) — higher, 3.11%
- CC(C)NC(=O)c1ccccc1N — higher, 0.732%
- O=C(O)c1cc(C(=O)O)cc([N+](=O)[O-])c1 — higher, 6.07%
- NC(=O)c1ccccc1 — higher, 9.62%
- Cc1nc(C)c(C)nc1C — lower, -3.81%
- CCCCCCCCC(=O)OCC(C)OC(=O)CCCCCCCC (stereo not given) — higher, 5.91%
- Cc1cc(C)n(CO)n1 — higher, 1.94%
- Clc1nc2ccccc2nc1Cl — higher, 11.4%

Point of comparison: `CC(C)(C)c1cc(C=O)cc(C(C)(C)C)c1O`, “activity change, negative = cytotoxicity” value -14.5% [at 35.3 µM]. Against it:
- CCC(=O)O[C@]1(C(=O)COC)[C@@H](C)C[C@H]2[C@@H]3CCC4=CC(=O)C=C[C@]4(C)C3(F)[C@@H](O)C[C@@]21C (stereo not given in full) — higher, -7.4% [at 35.3 µM]
- CC1(COc2ccc(CC3SC(=O)NC3=O)cc2)CCCCC1 (stereo not given) — higher, -13% [at 35.3 µM]
- O=C(O)CCc1nc2ccccc2[nH]1 — higher, 28.5% [at 35.3 µM]
- CCCCCCCCCCCCCCCCN — higher, 3.19% [at 35.3 µM]
- C/C=C1\[C@H]2C=C(C)C[C@]1(N)c1ccc(=O)[nH]c1C2 — higher, 6.86% [at 35.3 µM]
- O=C(c1ccco1)N1CCNCC1 — higher, 1.77% [at 35.3 µM]
- C[C@@H](O)[C@H]1C(=O)N2C(C(=O)O)=C(S[C@@H]3CN[C@H](CNS(N)(=O)=O)C3)[C@H](C)[C@H]12 — higher, -9.06% [at 35.3 µM]
- Cc1ccc(S(=O)(=O)NC(=O)NC2CCCC2)cc1 — higher, 9.92% [at 35.3 µM]
- CCN(CC)CC(=O)OCC(=O)[C@@]1(O)CC[C@H]2[C@@H]3CCC4=CC(=O)CC[C@]4(C)[C@H]3[C@@H](O)C[C@@]21C — higher, 2.45% [at 35.3 µM]
- CCC(C(=O)O)c1ccc(N2Cc3ccccc3C2=O)cc1 (stereo not given) — higher, -6.14% [at 35.3 µM]
- C[C@H](N)C(=O)N[C@@H](C)C(=O)NC1[C@H]2CN(c3nc4c(cc3F)c(=O)c(C(=O)O)cn4-c3ccc(F)cc3F)C[C@@H]12 (stereo not given in full) — higher, 15.1% [at 35.3 µM]
